From PubChem
Wnt act: activates Wnt/beta-catenin signaling in a reporter cell assay. AID 743398. actives 1.2% (n = 300,000). activator, plate reader. activation, % at 9.35 µM; in the data active = activation above about 30%, passing the limit was not always enough
MITF act: MITF TRPM1 promoter activation in melanoma cells; actives 0.75% (n = 300,000); SK-MEL-5 TRPM1-promoter luciferase, 24 h; % of positive control, neutral wells = 0; activation, % at 12.5 µM; AID 588334;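 active = mean activation of at least 80% with every replicate also reaching 80%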
GAA850 FXN act: frataxin GAA850 promoter activation; HEK293 lucGAA850 FXN promoter luciferase reporter, 24 h; percent of 10 µM SAHA response; activation, % at 6 µM; actives 0.56% (n = 360,000);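 active = activation above the average of all compounds screened plus 3 SD, cutoff fixed separately per campaign, cut at about 7.5% in these data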
AHR act: human AHR activation | P35869 | AHR-responsive luciferase reporter cells, luminescence | activation, % at 5 µM | actives 2.5% (n = 320,000); in the data active = activation above about 47%
Target sequence (P35869 whole entry, looked up): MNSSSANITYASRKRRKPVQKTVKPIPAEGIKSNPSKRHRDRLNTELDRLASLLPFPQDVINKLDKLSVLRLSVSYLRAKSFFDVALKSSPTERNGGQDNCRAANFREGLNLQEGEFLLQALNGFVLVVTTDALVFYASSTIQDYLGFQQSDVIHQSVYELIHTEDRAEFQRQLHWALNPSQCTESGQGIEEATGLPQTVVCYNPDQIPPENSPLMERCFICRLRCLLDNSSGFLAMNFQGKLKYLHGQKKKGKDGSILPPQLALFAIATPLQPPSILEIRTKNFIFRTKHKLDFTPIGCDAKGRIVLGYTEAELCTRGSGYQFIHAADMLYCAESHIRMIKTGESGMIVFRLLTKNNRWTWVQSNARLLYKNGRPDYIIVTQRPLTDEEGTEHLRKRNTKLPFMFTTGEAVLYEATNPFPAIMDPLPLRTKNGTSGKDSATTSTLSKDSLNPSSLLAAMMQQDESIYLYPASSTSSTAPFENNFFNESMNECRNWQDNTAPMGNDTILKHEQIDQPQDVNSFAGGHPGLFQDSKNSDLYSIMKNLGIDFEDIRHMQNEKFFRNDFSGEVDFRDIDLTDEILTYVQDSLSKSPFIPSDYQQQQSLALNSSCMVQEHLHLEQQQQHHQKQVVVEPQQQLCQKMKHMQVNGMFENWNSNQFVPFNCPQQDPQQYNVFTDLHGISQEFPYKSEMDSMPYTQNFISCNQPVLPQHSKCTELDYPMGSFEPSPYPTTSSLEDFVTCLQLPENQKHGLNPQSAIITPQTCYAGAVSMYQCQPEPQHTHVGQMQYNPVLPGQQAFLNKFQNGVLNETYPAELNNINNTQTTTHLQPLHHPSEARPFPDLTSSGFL
esBAF inh: blocks esBAF chromatin remodeling in mouse ES cells; Bmi1-luciferase knock-in reporter, 24 h; 100% = twice the neutral-well signal; actives 2% (n = 350,000); AID 602393; reporter increase, % at 12.5 µM; in the data active = activation above about 40%;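 note: a rise in the Bmi1 reporter signal indicates esBAF inhibition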
GAA30 FXN cntr: counter-screen for GAA850 frataxin promoter activators: GAA30 promoter activation; shares compounds with GAA850 FXN act; HEK293 lucGAA30 FXN promoter luciferase, 24 h; DMSO = 0%, 5 µM ipriflavone = 100%; activation, % at 6 µM; actives 66% (n = 1,900);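 active = mean activation above the mean of solvent-only control wells plus 3 SD, cut at about 22% in these data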;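 note: counterscreen of GAA850 promoter hits where activity marks nonselective or luminescence artifacts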
GAA850 confirm: GAA850 FXN promoter activation confirmation; shares compounds with GAA850 FXN act; HEK293 lucGAA850 FXN promoter luciferase reporter, 24 h; 100% = activation by SAHA; activation, % at 6 µM; actives 86% (n = 1,900); AID 588351;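 active = mean activation above a set limit taken from the primary screen, cut at about 8% in these data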
Numbers stand for hits. Rows were chosen to be rich in hits. Some 4.2% of all compounds tested hit in one or more screens of this group.

Screening Cc1c(C(=O)NCC2CCCO2)sc2nc(-c3ccc(F)cc3)cn12 (stereo unspecified) returned Wnt act inactive, GAA850 FXN act 17, AHR act inactive, esBAF inh inactive, GAA30 FXN cntr 61 and GAA850 confirm 21.
`CO[C@H]1CN(C)C(=O)c2cc(NS(C)(=O)=O)ccc2OC[C@@H](C)N(C(=O)C2CCC2)C[C@@H]1C` gave esBAF inh inactive.
For O=C(CO)N/N=C/c1ccc(Cl)cc1 the results were MITF act inactive, GAA850 FXN act inactive, AHR act inactive and esBAF inh inactive.
`CC(C)C(NC(=O)c1ccc2c(c1)OCO2)C(=O)N/N=C/c1cccs1` (stereo unspecified) gave Wnt act inactive, MITF act inactive, GAA850 FXN act inactive, AHR act inactive and esBAF inh inactive.
Screening CC(C)OC(=O)CC(=O)CSc1nc2c(cc1C#N)CCCCC2 returned MITF act inactive, GAA850 FXN act inactive and AHR act inactive.
`C[C@@H]1CCCCO[C@@H](CN(C)C(=O)CCC(F)(F)F)[C@H](C)CN([C@@H](C)CO)C(=O)c2cc(NC(=O)CCC(F)(F)F)ccc2O1` gave esBAF inh inactive.
Screening COc1ccc(C(=O)N=c2sccn2C)cc1 returned Wnt act inactive, MITF act inactive, GAA850 FXN act inactive and AHR act inactive.
Screening Cn1cnc(S(=O)(=O)N2C[C@H](O)COC[C@@H]3O[C@@H](CC(=O)NCc4cc(F)cc(F)c4)CC[C@H]32)c1 returned esBAF inh inactive.
Cc1nc([N+](=O)[O-])c(Br)n1CC(=O)c1ccc2ccccc2c1 was read as GAA850 FXN act 24.5, AHR act inactive, esBAF inh inactive, GAA30 FXN cntr 327.8 and GAA850 confirm 117.7.
Screening COc1ccc(CN(C)C[C@H]2Oc3ccc(NC(=O)C4CC4)cc3C(=O)N([C@@H](C)CO)C[C@H]2C)cc1 returned esBAF inh inactive.
Screening CCCCn1c(/C=N/Nc2nc3ccccc3[nH]2)nc2ccccc21 returned Wnt act inactive, MITF act inactive, GAA850 FXN act 12.3, AHR act 73.3, GAA30 FXN cntr inactive and GAA850 confirm inactive.
Screening COc1ccc(/C=N/n2c(=S)n(C)c3ccccc32)cc1OC returned MITF act inactive, GAA850 FXN act inactive, AHR act inactive and esBAF inh inactive.
C[C@@H]1CN([C@H](C)CO)C(=O)c2cc(NC(=O)Nc3cccc4ccccc34)ccc2O[C@@H](C)CCCCO[C@@H]1CN(C)S(=O)(=O)c1cccs1 was read as esBAF inh inactive.
Screening CN(C)C(=O)c1ccc(NC(=O)CSc2nnc(-c3ccc4c(c3)OCO4)o2)cc1 returned Wnt act inactive, MITF act inactive, GAA850 FXN act inactive and esBAF inh inactive.
`COC(=O)[C@]12C(=O)C(C)=C(O)[C@@]1(C)C(C)=CC1[C@@]34CC[C@@H](OC(C)=O)C(C)(C)C3C(C[C@]12C)OC4=O` (stereo partly specified) gave Wnt act inactive, MITF act inactive, GAA850 FXN act 8.8, AHR act inactive, esBAF inh inactive, GAA30 FXN cntr inactive and GAA850 confirm inactive.
Cc1cc(NC(=O)C(C)SCC(=O)Nc2cc(C(F)(F)F)ccc2N2CCOCC2)no1 (stereo unspecified) was read as Wnt act inactive, MITF act inactive, GAA850 FXN act 8.8, AHR act inactive, GAA30 FXN cntr 26 and GAA850 confirm 13.
For C[C@H](CO)N1C[C@H](C)[C@H](CN(C)Cc2ccc3c(c2)OCO3)Oc2ccc(NS(=O)(=O)c3ccccc3)cc2C1=O the results were esBAF inh inactive.
For O=C(c1ccccc1)c1cc2cc(Cl)ccc2[nH]1 the results were Wnt act inactive, MITF act inactive, GAA850 FXN act 8.3, AHR act inactive, esBAF inh inactive, GAA30 FXN cntr 86.8 and GAA850 confirm 35.4.
Screening COc1ccc(CCNC(=O)c2cc(-c3ccco3)on2)cc1OC returned Wnt act 103.4, MITF act inactive, GAA850 FXN act 12.7, AHR act inactive, GAA30 FXN cntr 77.0 and GAA850 confirm 33.7.
O=C(NC(=S)NC1CCCCCC1)c1cncc(Br)c1 was read as Wnt act 37.3, MITF act 95.5, GAA850 FXN act 8.3, AHR act inactive, GAA30 FXN cntr 95.0 and GAA850 confirm 32.7.
For CC(=O)N(C)c1ccc(OCC(O)Cn2c3ccc(Cl)cc3c3cc(Cl)ccc32)cc1 (stereo unspecified) the results were Wnt act inactive, MITF act inactive, GAA850 FXN act 10.1, AHR act inactive, esBAF inh inactive, GAA30 FXN cntr inactive and GAA850 confirm 11.4.
O=C(Cc1ccccc1)Nc1cccc(N2C(=O)C=CC2=O)c1 was read as Wnt act inactive, MITF act inactive, GAA850 FXN act 9.0, AHR act inactive, GAA30 FXN cntr inactive and GAA850 confirm inactive.
For CO[C@@H]1CN(C)C(=O)c2cc(NC(=O)Nc3cc(F)ccc3F)ccc2OC[C@H](C)N(C(=O)c2cnccn2)C[C@H]1C the results were esBAF inh inactive.
O=C(CCS(=O)(=O)c1ccccc1)N(CCCN1CCOCC1)c1nc2ccc(F)cc2s1 was read as Wnt act inactive, MITF act inactive, GAA850 FXN act 14.6, AHR act inactive, esBAF inh inactive, GAA30 FXN cntr 105.2 and GAA850 confirm 65.8.
CCOc1ccc2nc(SCC(=O)c3cccs3)sc2c1 was read as Wnt act 50, GAA850 FXN act 8.6, AHR act inactive, esBAF inh 90, GAA30 FXN cntr 102 and GAA850 confirm 29.
For O=C(C[C@H]1CC[C@H]2[C@@H](COC[C@H](O)CN2C(=O)c2ccccc2F)O1)N1CCN(c2ccccc2)CC1 the results were esBAF inh inactive.
Screening C[C@@H]1CN([C@H](C)CO)C(=O)c2cc(NC(=O)Nc3ccc4c(c3)OCO4)ccc2O[C@@H](C)CCCCO[C@@H]1CN(C)Cc1ccncc1 returned esBAF inh inactive.
CCOC(=O)c1cnc2ccc(C)cc2c1Sc1ccc(F)cc1 was read as Wnt act inactive, MITF act inactive, GAA850 FXN act inactive, AHR act inactive and esBAF inh inactive.
CC(C)c1ccc2c(c1)C1(NN=C(c3ccccc3)S1)C(=O)N2 (stereo unspecified) was read as Wnt act inactive, MITF act inactive, GAA850 FXN act 7.9, AHR act inactive, esBAF inh 87, GAA30 FXN cntr inactive and GAA850 confirm inactive.
Screening Cc1ccc(C(=O)NCCc2csc(-c3cccnc3)n2)cc1 returned Wnt act inactive, MITF act inactive, GAA850 FXN act 20, AHR act inactive, esBAF inh inactive, GAA30 FXN cntr 76 and GAA850 confirm 27.
